Data published in article PMC4336329 (PLoS ONE, 2015).
In all, about 310,000 compounds went through this assay and about 14,000 (4.5%) showed an effect of 50% or more. Effects have a minus sign here. The sample as a whole holds a higher share of strong results than the screen did.

biological target: human ether-à-go-go-related gene (hERG) potassium channel (human, UniProt Q12809); experiment: primary screen, population patch clamp on CHO cells stably expressing hERG; higher = less effect of the substance
Sequence (Q12809 whole entry, looked up): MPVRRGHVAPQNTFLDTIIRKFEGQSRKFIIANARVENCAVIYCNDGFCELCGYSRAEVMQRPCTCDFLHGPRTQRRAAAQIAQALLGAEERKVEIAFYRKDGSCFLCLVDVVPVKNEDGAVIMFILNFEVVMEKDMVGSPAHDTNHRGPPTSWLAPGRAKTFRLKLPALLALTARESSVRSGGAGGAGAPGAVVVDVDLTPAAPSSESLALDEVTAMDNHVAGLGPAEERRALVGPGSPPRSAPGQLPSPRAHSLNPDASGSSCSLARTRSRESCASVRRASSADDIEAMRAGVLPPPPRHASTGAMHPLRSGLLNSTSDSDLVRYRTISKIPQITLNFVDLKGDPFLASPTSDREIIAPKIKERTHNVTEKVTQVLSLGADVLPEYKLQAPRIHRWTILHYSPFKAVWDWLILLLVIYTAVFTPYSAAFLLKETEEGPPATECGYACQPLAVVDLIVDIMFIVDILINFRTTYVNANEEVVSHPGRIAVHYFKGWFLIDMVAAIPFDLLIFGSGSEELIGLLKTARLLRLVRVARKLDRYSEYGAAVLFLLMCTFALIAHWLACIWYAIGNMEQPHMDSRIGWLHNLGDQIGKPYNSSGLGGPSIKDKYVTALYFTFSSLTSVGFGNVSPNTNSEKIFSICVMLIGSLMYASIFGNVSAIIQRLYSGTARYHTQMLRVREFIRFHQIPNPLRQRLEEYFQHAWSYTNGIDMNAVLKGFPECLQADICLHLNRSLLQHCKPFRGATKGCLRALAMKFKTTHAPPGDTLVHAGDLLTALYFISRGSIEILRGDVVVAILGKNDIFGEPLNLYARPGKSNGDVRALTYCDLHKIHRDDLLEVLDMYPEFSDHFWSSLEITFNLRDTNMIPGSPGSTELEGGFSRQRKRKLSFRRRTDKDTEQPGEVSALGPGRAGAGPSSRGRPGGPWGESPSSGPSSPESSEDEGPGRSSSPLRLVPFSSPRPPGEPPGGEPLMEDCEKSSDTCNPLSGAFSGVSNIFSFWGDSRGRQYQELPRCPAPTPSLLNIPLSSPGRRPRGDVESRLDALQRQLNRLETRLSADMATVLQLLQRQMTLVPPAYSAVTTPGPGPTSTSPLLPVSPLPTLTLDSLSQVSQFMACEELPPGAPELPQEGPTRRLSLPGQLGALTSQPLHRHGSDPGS
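Also: peak tail current of the secondary pulse compared with the same well before compound.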

| SMILES | hERG current change (%, negative = inhibition) at 10uM [%] |
| --- | --- |
| CC1(C)Cc2c(cnn2-c2ccc(F)cc2)C(NC(=O)CCn2cncn2)C1 (stereo not drawn) | -69.1 |
| Cc1ccccc1C(=NCCCN(C)C)c1ccccc1C.Cl | -21.7 |
| CCCOC(=O)c1ccc(NC(=O)C(=O)NCC2CCCO2)cc1 (stereo not drawn) | 4.7 |
| O=c1cc2c(nn1Cc1ccc(Cl)cc1)-c1ccccc1CC2 | -13.6 |
| CC(=O)Nc1ccc(S(=O)(=O)Nc2c(NC3CCCCC3)c3ccccc3oc2=O)cc1 | 7.19 |
| O=C(NCCN1CCCCC1)/C(=C/c1ccco1)NC(=O)c1ccccc1 | -40.6 |
| COC(=O)CSc1nnc(-c2ccco2)n1Cc1ccco1 | -26.8 |
| COc1ccc2[nH]cc(C(=O)CN3CCCCC3)c2c1 | -8.72 |
| O=C(c1ccc(F)cc1)N1CCN(c2cc(=O)[nH]nc2-c2ccccc2)CC1 | -4.51 |
| Cc1ccc(C(=O)c2cc([N+](=O)[O-])ccc2N2CC(C)OC(C)C2)cc1 (stereo not drawn) | -0.127 |
| CCOC(=O)c1c(NC(=O)CSc2nncn2C)sc(C)c1C | -4.02 |
| COc1ccccc1N1CCN(CCNC(=O)Nc2cccc(C)c2C)CC1 | -68.8 |
| CCOC(=O)N1C=CC=C[C@@H]2[C@@H](N3C(=O)c4ccccc4C3=O)C(=O)N21 | 0.941 |
| CC(C)(C)NCc1cc(Br)ccc1OCc1cccs1.Cl | -52.5 |
| CCS(=O)(=O)Nc1ccc(-c2nnc(SCC(=O)c3ccc(NC(C)=O)c(OC)c3)o2)cc1 | -23.8 |
| O=C(Cn1c(-c2ccccc2)noc1=O)Nc1ccc(N2CCCCCC2)cc1 | 6.95 |
| C[C@H](NC(=O)c1cc2cc(Cl)ccc2n1C)C(=O)N1CCC[C@H]1C(=O)O | 13.7 |
| CN(Cc1ccccc1)S(=O)(=O)c1ccc(Cl)c(C(=O)NCc2cccnc2)c1 | -32.8 |
| CCN1CCN(C(=O)c2nn(-c3ccc(OC)cc3)c(=O)c3c2c2ccccc2n3C)CC1 | -4.67 |
| CC(C)Cc1nnc(NC(=O)CN2C(=O)NC3(CCCC3)C2=O)s1 | -9.22 |
| C/C(Cn1nc([N+](=O)[O-])cc1C)=N\NC(=O)COc1c(Cl)cc(Cl)cc1Cl | -68 |
| COc1ccc(NC(=O)c2cccc(S(=O)(=O)N3CCCC3)c2)cc1OC | -4.78 |
| Cc1cc(Cl)ccc1OCCCC(=O)NNC(=O)c1ccncc1 | -30.2 |
| COCCCNC(=O)Cn1cc2c(n1)CCC(C)C2 (stereo not drawn) | 1.99 |

| SMILES | hERG current change (%, negative = inhibition) at 10uM [%] |
| --- | --- |
| Cc1ccc(CN2CCN(/N=C/c3ccc(C(=O)O)cc3)CC2)cc1 | 5.6 |
| O=C(NCCCCNC(=O)c1ccccc1F)c1ccccc1F | 14.8 |
| Oc1ccc(/C=N/NC2=NCCCCC2)cc1 | -16.2 |
| CCOc1cc(C=O)cc(Br)c1OCC(=O)NCCc1ccccc1 | -81.7 |
| CCOC(=O)C1CCN(c2nc(-c3ccc(Br)cc3)nc3ccccc23)CC1 | -1.89 |
| C1CCc2nc3c(nc2C1)CCCC3 | -10.7 |
| Cc1ccc2c(c1)cc(CN(Cc1cccnc1)C(=O)NCc1ccccc1)c1nnnn12 | -75.2 |
| Cc1ccc(S(=O)(=O)N(CC(=O)NCc2ccncc2)Cc2ccc(F)cc2)cc1 | -79.2 |
| COc1ccc(C(C)n2c(C)c3c(C)nnc(C)c3c2C)cc1 (stereo not drawn) | -57.9 |
| O=C(c1ccccc1)c1ccc(-c2ccc(O)cc2)cc1 | 10.1 |
| Cc1cc2c(c(=O)n1CCN(C)C)C(c1ccccc1Br)C(C#N)=C(N)O2 (stereo not drawn) | -26.1 |
| CCN1CCN(c2c(Cl)cccc2NC(=O)c2ccc3c(c2)OCCO3)CC1 | -38.4 |
| O=C(O)c1nccnc1C(=O)Nc1ccc(Cl)cn1 | 17.6 |
| O=c1c2sccc2nc(SCc2cc(=O)n3cc(Cl)ccc3n2)n1Cc1ccccn1 | -26.2 |
| CCN1C(=O)[C@H]2[C@@H](c3ccc(C)cc3)N3C(=O)N(c4cccc(F)c4)C(=O)[C@@]3(C)[C@H]2C1=O | 3.13 |
| O=c1c2ccccc2nc(-c2ccoc2)n1CCc1ccccc1 | -3.87 |
| CCc1ccc2[nH]c(C)c(CN3CCCCCC3)c(=O)c2c1 | -46.9 |
| Cc1cc(S(=O)(=O)Nc2ccc(C(=O)N3CCN(C(=O)c4ccco4)CC3)cc2)ccc1F | -64.4 |
| CCCc1cc(Nc2cccc(OCC)c2)n2ncnc2n1 | -68 |
| COc1ccc(CNC2CC(=O)N(C)C2=O)cc1 (stereo not drawn) | 13.6 |
| CCc1ccccc1NC(=O)CN1CCN(CC(=O)NCc2ccc(Cl)cc2)CC1 | -46.6 |
| COC(=O)CN1C(=S)N(C)C(=O)/C1=C/c1cccs1 | 5.21 |
| O=C(Nc1ccc(N2CCOCC2)cc1)NC1CCCCC1 | 6.25 |
| N#Cc1c(NC(=O)CCN2C(=O)c3ccccc3C2=O)oc(-c2ccccc2)c1-c1ccccc1 | -11.7 |
